Laboratory results published in the OligoGym collection.

Target: TBX10
Test: pooled miR-30 sensor sort-seq; sequence = guide strand
Settings: shRNA

Going from ATACCTGTATCTCTTGTCGTCC to TTCTGATAGGCTGTCACTGCTG, the sensor-assay potency score (higher = more potent) falls from -0.36 to -0.605.

Going from TTGCTGGCGATTTTCAGCTGGG to TATGGTGCTGGTCGGGTCCTTG, the sensor-assay potency score (higher = more potent) falls from -0.663 to -1.11.

First: TTGGTGACGATCATCTCAGTGC
Second: TAGCGCTCACTGTCCTTGCGTG
The sensor-assay potency score (higher = more potent) of the first is higher: -0.282 for the first, -0.517 for the second.

Going from TTCATCTCCAGCTGAACTGTCA to TATCTCTTGTCGTCCAGGGGGA, the sensor-assay potency score (higher = more potent) rises from -0.543 to -0.47.

First: TCCAGCTGAACTGTCACTCTGG
Second: TTGTTGGGGTCTTTCTCCCTGT
The sensor-assay potency score (higher = more potent) of the first is higher: -0.454 for the first, -0.814 for the second.

Going from TGGAGGTGGAAGCTGAAGCTTT to TCACTCTGGACACACGTGGGTT, the sensor-assay potency score (higher = more potent) rises from -1.2 to -1.06.

Target: TBX15
Test: as above
Settings: shRNA

Compared with TAGGCTTCCATCTTGCTGTTGC, TTTTAATCTGGTAATCTGCTGA is higher in sensor-assay potency score (higher = more potent): 0.42 for the first, 0.443 for the second.

Compared with TACACAGACAAATTCTTGGTGA, TGTCTTTCCACTCTCATCCATT is lower in sensor-assay potency score (higher = more potent): 0.47 for the first, -1.03 for the second.

Compared with TTGATCATCCAACTCATTGTTG, TTGTACACAGACAAATTCTTGG is higher in sensor-assay potency score (higher = more potent): -0.489 for the first, -0.17 for the second.

Compared with TTGCTATGTAGTACTGCTGATG, TTAATCTGGTAATCTGCTGATT is higher in sensor-assay potency score (higher = more potent): -1.07 for the first, -0.87 for the second.

First: TTCAGTTCCAATATCATGGAAC
Second: TTTCGGTCAATTTTTAATCTGG
The sensor-assay potency score (higher = more potent) of the first is lower: -0.282 for the first, -0.172 for the second.

In the case of TTAGATTACACAGCTGGCTTTC, the sensor-assay potency score (higher = more potent) is reported as -0.575.
